Laboratory results published in PubChem BioAssay AID1159580 (chemical genetic matrix, 2015).
Hit rate of the full screen: of about 5,500 compounds, about 2,000 (36%) were called active. About 18% were inconclusive and are not listed. Rule as the data show it: active = normalized growth mostly below about 0.91 (no sharp cut-off); inconclusive = no clear call, values can overlap the other calls; inactive = mostly above about 0.92. The list shows a part of the results.

Experiment: chemical genetic growth profiling, strain panel (AID 1159580);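 also: tested at 20 µM; growth read once vehicle control cultures reached saturation at 30 °C; 1 = growth at the plate median or of vehicle wells; lower values mean less growth of the strain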
Details: S. cerevisiae deletion strains, growth OD

Measured: normalized growth

COc1ccc(/C=C/C(=O)c2cc(O)ccc2O)cc1
active: locus YAL021C, strain ccr4, stronger effect = lower value 0.81 | locus YAL026C, strain drs2, stronger effect = lower value 0.224 | locus YAL030W, strain snc1, stronger effect = lower value 0.31 | locus YBL061C, strain skt5, stronger effect = lower value 0.38 | locus YBR009C, strain hhf1, stronger effect = lower value 0.15 | locus YBR023C, strain chs3, stronger effect = lower value 0.314 | locus YBR171W, strain sec66, stronger effect = lower value 0.521 | locus YBR231C, strain swc5, stronger effect = lower value 0.324 | locus YBR279W, strain paf1, stronger effect = lower value 0.242 | locus YCL011C, strain gbp2, stronger effect = lower value 0.15 | locus YCL016C, strain dcc1, stronger effect = lower value 0.227 | locus YCL061C, strain MRC1, stronger effect = lower value 0.167 | locus YCL069W, strain vba3, stronger effect = lower value 0.13 | locus YCR088W, strain abp1, stronger effect = lower value 0.263 | locus YDL005C, strain med2, stronger effect = lower value 0.424 | locus YDL040C, strain nat1, stronger effect = lower value 0.646 | locus YDR001C, strain nth1, stronger effect = lower value 0.344 | locus YDR069C, strain doa4, stronger effect = lower value 0.844 | locus YDR137W, strain rgp1, stronger effect = lower value 0.285 | locus YDR159W, strain sac3, stronger effect = lower value 0.268 | locus YDR195W, strain ref2 0.482 | locus YDR297W, strain sur2, stronger effect = lower value 0.362 | locus YDR334W, strain swr1, stronger effect = lower value 0.172 | locus YDR335W, strain msn5, stronger effect = lower value 0.238 | locus YDR392W, strain spt3, stronger effect = lower value 0.0876 | locus YEL003W, strain gim4, stronger effect = lower value 0.133 | locus YEL037C, strain rad23, stronger effect = lower value 0.617 | locus YEL061C, strain CIN8 (second series), stronger effect = lower value 0.0921 | locus YER015W, strain faa2, stronger effect = lower value 0.429 | locus YER016W, strain bim1, stronger effect = lower value 0.426 | locus YER111C, strain swi4, stronger effect = lower value 0.0945 | locus YER155C, strain BEM2 (second series), stronger effect = lower value 0.106 | locus YFR010W, strain ubp6, stronger effect = lower value 0.685 | locus YGL167C, strain pmr1, stronger effect = lower value 0.894 | locus YGL173C, strain kem1, stronger effect = lower value 0.516 | locus YGL227W, strain vid30, stronger effect = lower value 0.103 | locus YGL240W, strain doc1, stronger effect = lower value 0.48 | locus YGL253W, strain hxk2, stronger effect = lower value 0.172 | locus YHR013C, strain ard1, stronger effect = lower value 0.421 | locus YHR027C, strain rpn1, stronger effect = lower value 0.661 | locus YHR030C, strain SLT2, stronger effect = lower value 0.432 | locus YHR079C, strain IRE1, stronger effect = lower value 0.456 | locus YHR142W, strain chs7, stronger effect = lower value 0.101 | locus YJL092W, strain hpr5, stronger effect = lower value 0.272 | locus YJL095W, strain BCK1 (second series), stronger effect = lower value 0.0826 | locus YJL095W, strain BCK1, stronger effect = lower value 0.427 | locus YJL115W, strain asf1, stronger effect = lower value 0.416 | locus YJL129C, strain trk1, stronger effect = lower value 0.373 | locus YJL154C, strain vps35, stronger effect = lower value 0.613 | locus YJL164C, strain tpk1, stronger effect = lower value 0.152 | locus YJL166W, strain qcr8, stronger effect = lower value 0.141 | locus YJL187C, strain SWE1, stronger effect = lower value 0.269 | locus YJR066W, strain TOR1, stronger effect = lower value 0.465 | locus YKL160W, strain elf1, stronger effect = lower value 0.136 | locus YKR026C, strain gcn3, stronger effect = lower value 0.449 | locus YKR091W, strain srl3, stronger effect = lower value 0.593 | locus YLL001W, strain dnm1, stronger effect = lower value 0.338 | locus YLL026W, stronger effect = lower value 0.226 | locus YLL041C, strain sdh2, stronger effect = lower value 0.379 | locus YLR027C, strain aat2, stronger effect = lower value 0.267 | locus YLR113W, strain HOG1, stronger effect = lower value 0.396 | locus YLR221C, strain rsa3, stronger effect = lower value 0.113 | locus YLR258W, strain gsy2, stronger effect = lower value 0.333 | locus YLR262C, strain YPT6 (second series), stronger effect = lower value 0.289 | locus YLR320W, strain mms22, stronger effect = lower value 0.123 | locus YLR342W, strain FKS1, stronger effect = lower value 0.248 | locus YLR357W, strain rsc2, stronger effect = lower value 0.717 | locus YLR370C, strain arc18, stronger effect = lower value 0.72 | locus YLR384C, strain iki3, stronger effect = lower value 0.605 | locus YML120C, strain ndi1, stronger effect = lower value 0.221 | locus YMR058W, strain fet3, stronger effect = lower value 0.152 | locus YMR125W, strain sto1, stronger effect = lower value 0.156 | locus YMR129W, stronger effect = lower value 0.546 | locus YMR205C, strain PFK2, stronger effect = lower value 0.178 | locus YMR231W, strain pep5, stronger effect = lower value 0.522 | locus YNL071W, strain lat1, stronger effect = lower value 0.0772 | locus YNL183C, strain NPR1, stronger effect = lower value 0.475 | locus YNL209W, strain ssb2, stronger effect = lower value 0.606 | locus YNL248C, strain rpa49, stronger effect = lower value 0.319 | locus YNL322C, strain KRE1 (second series), stronger effect = lower value 0.462 | locus YNR049C, strain mso1, stronger effect = lower value 0.594 | locus YOR001W, strain rrp6, stronger effect = lower value 0.349 | locus YOR070C, strain gyp1, stronger effect = lower value 0.309 | locus YOR080W, strain dia2, stronger effect = lower value 0.71 | locus YOR083W, strain WHI5, stronger effect = lower value 0.38 | locus YOR106W, strain vam3, stronger effect = lower value 0.391 | locus YOR231W, strain MKK1, stronger effect = lower value 0.464 | locus YOR265W, strain rbl2, stronger effect = lower value 0.425 | locus YOR270C, strain vph1, stronger effect = lower value 0.191 | locus YOR290C, strain snf2, stronger effect = lower value 0.145 | locus YPL051W, strain arl3, stronger effect = lower value 0.29 | locus YPL078C, strain atp4, stronger effect = lower value 0.166 | locus YPL106C, strain sse1, stronger effect = lower value 0.483 | locus YPL240C, strain hsp82, stronger effect = lower value 0.275 | locus YPL256C, strain CLN2, stronger effect = lower value 0.551
